# Assay outcomes (PubChem BioAssay)
# Wnt bcat act = Wnt/beta-catenin pathway activators, primary screen, cell-based, plate reader, single point; Wnt/beta-catenin reporter cell assay, activator; activation, % at 9.35 µM; hit rate 1.2% among 300,000; AID 743398, 2014; in the data active = activation above about 30%, passing the limit was not always enough; inconclusive = no clear call, values can overlap the other calls;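 also: 0% = neutral control wells and 100% = positive control wells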
# PfHsp90 yeast 2 = growth inhibition of PfHsp90-expressing yeast, primary screen, antimalarial PfHsp90 inhibitor project, S. cerevisiae, BacTiter-Glo luminescence, single point, set 2. BacTiter-Glo ATP, 48 h; yeast lacking PDR1 and PDR3 efflux regulators. inhibition, % at 9.4 µM. hit rate 0.32% among 310,000;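 active = every replicate shows inhibition above about 80%, whatever the replicate mean, limit read from the data; inconclusive = mean inhibition reaches the set limit but some replicate falls short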;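 also: 0% = DMSO neutral controls and 100% = 20 µM radicicol positive controls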
# Glyco luc inh = increase of ERlucT glycosylation luciferase signal, primary screen, N-linked glycosylation inhibitor project, D54 ERlucT cells, luminescence, set 2 | D54 ERlucT glycosylation luciferase reporter, 24 h; percent of 100 nM tunicamycin response | reporter increase, % at 12.5 µM | hit rate 0.23% among 360,000 | AID 588692, 2011;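 active = mean luciferase reporter signal, scaled so untreated is 0 and the glycosylation-blocking control 100, at or above a set limit in every replicate; inconclusive = mean reaches the limit but not every replicate does; inactive = mean below the limit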;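 also: luciferase carries N-glycosylation sites so blocking glycosylation raises the light; 0% = median of neutral control wells and 100% = median of 100 nM tunicamycin wells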
# MITF TRPM1 HTS = activators of MITF-driven TRPM1 promoter reporter, primary screen, cell-based, SK-MEL-5, luciferase, single point | SK-MEL-5 TRPM1-promoter luciferase, 24 h; % of positive control, neutral wells = 0 | activation, % at 12.5 µM | hit rate 0.75% among 300,000 | AID 588334, 2011;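 active = mean activation of at least 80% with every replicate also reaching 80%; inconclusive = mean reaches 80% but some replicate falls short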;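 also: 0% = neutral control wells and 100% = parthenolide positive control wells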
# NSD2 inh = NSD2 histone methyltransferase inhibitors, primary screen, biochemical, AlphaScreen, single concentration, set 2; inhibition, % at 12.5 µM; Histone-lysine N-methyltransferase NSD2 (Homo sapiens), O96028; hit rate 0.54% among 310,000; NSD2 peptide methylation, 120 min; in the data active = inhibition above about 50%
# Target sequence (O96028 whole entry, looked up): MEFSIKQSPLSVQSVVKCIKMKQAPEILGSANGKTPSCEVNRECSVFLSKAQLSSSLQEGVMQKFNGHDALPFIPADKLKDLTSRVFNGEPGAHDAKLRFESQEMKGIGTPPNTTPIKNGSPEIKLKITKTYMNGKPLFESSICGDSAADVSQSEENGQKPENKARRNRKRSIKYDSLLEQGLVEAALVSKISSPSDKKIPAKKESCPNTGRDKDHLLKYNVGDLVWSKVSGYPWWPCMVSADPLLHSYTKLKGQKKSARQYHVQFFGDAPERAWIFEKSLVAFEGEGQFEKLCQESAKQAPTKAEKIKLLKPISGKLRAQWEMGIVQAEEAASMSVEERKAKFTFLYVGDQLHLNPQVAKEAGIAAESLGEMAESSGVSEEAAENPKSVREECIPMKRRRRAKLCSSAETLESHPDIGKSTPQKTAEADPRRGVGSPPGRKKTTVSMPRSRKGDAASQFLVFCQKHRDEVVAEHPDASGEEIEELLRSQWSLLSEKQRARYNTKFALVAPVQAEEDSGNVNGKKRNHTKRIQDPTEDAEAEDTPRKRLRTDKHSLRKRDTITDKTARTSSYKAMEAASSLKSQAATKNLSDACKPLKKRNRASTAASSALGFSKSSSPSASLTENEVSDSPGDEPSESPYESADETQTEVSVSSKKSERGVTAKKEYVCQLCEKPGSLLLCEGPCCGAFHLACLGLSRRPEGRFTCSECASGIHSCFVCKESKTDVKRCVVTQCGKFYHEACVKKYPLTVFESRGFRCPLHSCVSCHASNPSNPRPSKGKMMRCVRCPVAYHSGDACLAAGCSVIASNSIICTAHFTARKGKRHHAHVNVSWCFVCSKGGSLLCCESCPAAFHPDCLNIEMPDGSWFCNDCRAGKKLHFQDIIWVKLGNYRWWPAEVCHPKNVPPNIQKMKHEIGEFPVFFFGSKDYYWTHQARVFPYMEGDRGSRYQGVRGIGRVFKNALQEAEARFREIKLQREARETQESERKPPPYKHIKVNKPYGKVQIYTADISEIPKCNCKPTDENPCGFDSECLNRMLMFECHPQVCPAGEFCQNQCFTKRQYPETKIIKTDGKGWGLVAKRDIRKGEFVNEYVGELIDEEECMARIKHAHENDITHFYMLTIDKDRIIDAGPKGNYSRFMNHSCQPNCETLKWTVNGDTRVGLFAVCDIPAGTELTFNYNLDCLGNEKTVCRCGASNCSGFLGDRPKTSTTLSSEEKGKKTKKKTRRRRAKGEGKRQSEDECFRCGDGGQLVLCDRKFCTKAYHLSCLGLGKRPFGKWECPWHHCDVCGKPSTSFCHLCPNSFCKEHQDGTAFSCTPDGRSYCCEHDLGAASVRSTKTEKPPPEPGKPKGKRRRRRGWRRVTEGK
# TRPM1 prom inh = inhibitors of MITF-dependent TRPM1 promoter reporter, primary screen, cell-based, SK-MEL-5, single point, luciferase; SK-MEL-5 TRPM1 promoter luciferase, 24 h; inhibition, % at 12.5 µM; hit rate 0.83% among 330,000;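 active = mean inhibition across replicates of 60% or more, whatever share of single replicates reaches that level; inconclusive = some that reach 60%, reason not given; inactive = mean inhibition across replicates below 60%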
# Numbers without * were called inactive; ? = inconclusive; . = no result shown. Sampled rows, rich in hits. Any-hit rate of the full collection: about 2.9%.
SMILES,Wnt bcat act,PfHsp90 yeast 2,Glyco luc inh,MITF TRPM1 HTS,NSD2 inh,TRPM1 prom inh
COCCNC(=O)CSc1nnc(CCCN2C(=O)c3cccc4cccc(c34)C2=O)n1-c1ccccc1,-1.4,-2.7,-2.7,7.4,-0.5,-7.0
COc1ccc(Oc2ncnc3sccc23)cc1,9.4,7.6,-2.2,88.4*,-6.3,-87.4
O=C(Nc1ccc(Cl)c(Cl)c1)C1CCN(c2ncccn2)CC1,.,.,.,.,-3.4,.
OCCC1CN(Cc2nc3ccccc3s2)CCN1C1CCCC1 (stereo unspecified),-1.6,8.9,-0.7,-1.9,.,2.1
O=CNc1c(Br)cc2c(c1Br)Cc1cc(Br)ccc1-2,-2.2,.,-0.3,-2.6,.,-1.8
COc1cccc(NC(=O)CC(=O)c2ccccc2)c1,33.1*,-23.2,-1.1,79.6,-1.7,-81.9
COc1ccc(C(=S)Nc2ccc(C)cc2)cc1,.,.,-3.3,109.2*,1.0,-104.1
C#CCOCCOCCOCCNc1nc(N2CCN(C(=O)CCCCCCCCCCNC(=O)[C@H](CCCCN)n3cc(C[C@@H](C)CC)nn3)CC2)nc(N2CCN(C(=O)CCCCCCCCCCNC(=O)[C@H](CCCN=C(N)N)n3cc(C[C@@H](C)CC)nn3)CC2)n1,.,-8.7,-22.7,-103.3,.,103.9*
Nc1n[nH]c(-c2ccc(F)cc2)n1,1.1,-8.0,0.7,.,0.6,7.5
CCc1noc(C)c1C(=O)NCCc1ccccc1,34.1*,18.0,1.2,46.0,-0.4,-44.8
CC(C)=CCN1CCN(Cc2cn(C(C)C)c3ccccc23)CC1CCO (stereo unspecified),-0.8,0.9,-0.5,-4.6,5.0,9.7
O=C(Cn1nc(C(F)F)cc1C(F)F)NNC(=S)Nc1ccc([N+](=O)[O-])cc1,-5.6,13.1,0.4,-13.6,2.2,12.8
CC(C)CNc1cccc2c1S(=O)(=O)N[C@@H](CC(C)C)CO2,-4.5,.,.,.,.,.
CN(C)S(=O)(=O)c1ccc(N2CCCC2)c(C(=O)Nc2nc3ccccc3s2)c1,-6.0,-9.7,90.0*,-1.0,-0.4,1.8
COC(=O)C1CCN(C(=O)c2ccc3nc(-c4cccc(OC)c4)oc3c2)CC1,32.3*,-12.8,-3.8,-1.2,-2.5,2.4
O=C1CCC(=O)N1CC(=O)N1CCCc2ccccc21,-0.7,9.9,3.1,-14.2,-0.3,15.2
N#C/C(=C\c1ccccc1C(F)(F)F)C(=O)Nc1ccccc1,.,1.3,1.9,67.8,-1.4,-70.7
O=C(O)c1ccc(-c2ccc(/C=C3\NC(=O)N(Cc4ccc(Cl)cc4)C3=O)o2)cc1Cl,-0.8,-18.8,0.3,5.4,128.9*,-1.6
Fc1ccccc1-c1nc(-c2ccccc2)no1,46.1*,-9.0,-12.8,-2.6,-3.8,1.3
Cc1ccc(-c2nc3cccnc3s2)cc1NS(=O)(=O)c1ccc2c(c1)OCCO2,11.1,89.3*,1.1,-0.7,.,3.5
Fc1ccccc1-c1nc(-c2ccncc2)no1,55.4*,-24.5,-6.8,.,-0.6,-89.6
C=CCN(CC(=O)Nc1cccnc1)S(=O)(=O)c1ccc(Cl)cc1,37.1*,.,2.9,-3.4,6.8,5.9
C#CCOCCOCCOCCNc1nc(N2CCN(C(=O)CCCCCCCCCCNC(=O)[C@H](CCCCN)n3cc(C)nn3)CC2)nc(N2CCN(C(=O)CCCCCCCCCCNC(=O)[C@@H]([C@H](C)O)n3cc(C)nn3)CC2)n1,.,15.5,-5.0,-37.6,.,38.5
Cc1noc(C)c1COc1ccc(C(=O)N2CCCC(C(N)=O)C2)cc1 (stereo unspecified),-0.4,-5.8,0.8,4.3,0.3,-6.5
CN(C)S(=O)(=O)Oc1cccc(C(=O)Nc2cccc(Cl)c2)c1,31.2*,.,-1.0,.,2.3,-21.8
SMILES,Wnt bcat act,PfHsp90 yeast 2,Glyco luc inh,MITF TRPM1 HTS,NSD2 inh,TRPM1 prom inh
CC(C)C[C@H]1CN=C(Nc2ccccc2)N1CCC(C)c1ccccc1 (stereo partly specified),-3.2,12.6,-3.0,10.0,.,-12.0
O=C(CCn1cnnn1)Nc1cccc(F)c1,-0.6,21.1,0.9,6.1,-3.0,-5.5
CCN(CC(=O)Nc1ccccc1C(F)(F)F)C(=O)/C=C/c1ccc(Cl)c([N+](=O)[O-])c1,0.3,-5.3,0.4,-11.1,1.2,9.5
O=C(/C=C/c1ccccc1)c1ccccc1,13.7,-14.5,17.8,22.2,.,-22.1
Cc1ccc(SCCN2CCN(CCc3ccccc3)CCC2=O)cc1,1.2,.,1.9,3.8,.,-0.7
c1ccc(-c2c(-c3ccccc3)n(Cc3ccco3)c3ncnc(NCCCn4ccnc4)c23)cc1,.,104.3*,2.7,-6.1,24.7,6.2
CC(NC(=O)c1ccc([N+](=O)[O-])o1)C12CC3CC(CC(C3)C1)C2 (stereo unspecified),7.1,-21.8,21.4,-68.2,7.9,69.8*
Cc1c(C)c2ccc(OCC(=O)c3ccccc3)cc2oc1=O,25.6,-17.0,0.9,93.8*,0.4,-94.8
CCSc1nnc(NC(=O)c2csc(C)c2)s1,17.8,-5.5,0.5,84.0*,-1.1,-115.2
O=C(Nc1nc2ccccc2s1)c1cccs1,.,.,.,.,-11.8,.
Cn1c(SCC(=O)Nc2ccccc2-c2ccccc2)nnc1-c1cnccn1,.,.,.,.,-1.8,.
Cc1nn(Cc2ccccc2)c(Cl)c1C(=O)NCc1ccc(C)n1C,-6.9,7.1,-0.7,1.0,2.6,-2.2
COc1ccc(S(=O)(=O)N2CCOCC2)cc1NC(=O)c1ccccc1-c1ccc(C(F)(F)F)cc1,-6.0,11.8,-0.3,4.2,-0.4,-3.3
CC(C)CCn1cnc2c(sc3nc4c(cc32)CSC(C)(C)C4)c1=O,-1.5,-2.9,-17.4,85.3*,1.8,-85.9
C=CCNC(=O)/C(=C/c1cn(-c2ccccc2)nc1-c1cccc([N+](=O)[O-])c1)NC(=O)c1ccccc1,.,-3.3,-1.7,-9.5,2.0,13.3
CC(/C=N/n1c(-c2cccnc2)n[nH]c1=S)=C\c1ccco1,2.5,-15.7,0.1,20.4,7.3,-20.7
CC1CC1C(=O)Nc1nc2ccc(Cl)cc2s1 (stereo unspecified),54.0*,-66.6,-6.6,5.5,.,-13.3
O=C1C=C(Nc2ccc(O)cc2)C(=O)c2ccccc21,0.2,-5.9,-9.1,-51.1,.,50.1
Cc1ccccc1NC(=O)C1CCCN1S(=O)(=O)c1cccc2cccnc12 (stereo unspecified),.,10.7,0.5,-13.9,.,15.3
Cc1ccc2[nH]c(-c3cccc(N)c3)cc2c1,81.8*,-6.5,-4.6,69.9,9.0,-65.7
CC1=C[C@]2(CN(CC3CC3)C3=N[C@H](c4ccccc4)CC(=O)N32)n2c(=O)n(-c3ccccc3)c(=O)n2C1,.,.,.,.,-1.5,.
COc1ccccc1NC(=O)c1nc(S(=O)(=O)Cc2ccccc2)ncc1Cl,-11.1,20.9,-20.4,-89.6,-3.1,90.7*
